Test results reported in PubChem BioAssay AID1159580 (chemical genetic matrix, 2015).
“And” between values parts separate entries of the source, which are not always exact repeats. Equal values may be shown once. Among all 5,500 compounds or so, about 2,000 (36%) were called active. Roughly 18% stayed inconclusive and do not appear here. Rule as the data show it: active = normalized growth mostly below about 0.91 (no sharp cut-off); inconclusive = no clear call, values can overlap the other calls; inactive = mostly above about 0.92. The list shows a part of the results.

Assay: chemical genetic growth profiling, strain panel (AID 1159580);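 also: tested at 20 µM; growth read once vehicle control cultures reached saturation at 30 °C; 1 = growth at the plate median or of vehicle wells; lower values mean less growth of the strain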
Conditions: S. cerevisiae deletion strains, growth OD

Measured: normalized growth

CC(=O)O[C@@H]1C2CC[C@@H]3C1(C[C@@H](O)[C@@]1(O)[C@@H](C[C@H](O)C1(C)C)[C@]3(C)O)C[C@@]2(C)O (stereo partly drawn)
inactive: locus YAL021C, strain ccr4, active compounds read low 0.996 | locus YAL026C, strain drs2, active compounds read low 0.984 | locus YAL030W, strain snc1, active compounds read low 0.992 | locus YBL061C, strain skt5, active compounds read low 1 | locus YBR009C, strain hhf1, active compounds read low 0.99 | locus YBR021W, strain FUR4, active compounds read low 1.02 | locus YBR023C, strain chs3, active compounds read low 0.997 | locus YBR171W, strain sec66, active compounds read low 0.979 | locus YBR229C, strain ROT2, active compounds read low 0.958 | locus YBR231C, strain swc5, active compounds read low 0.997 | locus YBR279W, strain paf1, active compounds read low 1 | locus YCL011C, strain gbp2, active compounds read low 0.985 | locus YCL016C, strain dcc1, active compounds read low 0.987 | locus YCL029C, strain bik1, active compounds read low 0.974 | locus YCL061C, strain MRC1, active compounds read low 0.995 | locus YCL069W, strain vba3, active compounds read low 0.989 | locus YCR088W, strain abp1, active compounds read low 0.988 | locus YDL005C, strain med2, active compounds read low 0.976 | locus YDL035C, strain GPR1, active compounds read low 0.998 | locus YDL040C, strain nat1, active compounds read low 0.986 | locus YDL074C, strain BRE1, active compounds read low 1.07 | locus YDL101C, strain DUN1, active compounds read low 0.988 | locus YDL134C, strain PPH21, active compounds read low 1.05 | locus YDL185W, strain tfp1, active compounds read low 0.992 | locus YDL192W, strain arf1, active compounds read low 0.992 | locus YDR001C, strain nth1, active compounds read low 0.996 | locus YDR069C, strain doa4, active compounds read low 0.999 | locus YDR101C, strain arx1, active compounds read low 0.976 | locus YDR137W, strain rgp1, active compounds read low 0.922 | locus YDR159W, strain sac3, active compounds read low 0.995 | locus YDR162C, strain NBP2, active compounds read low 1.01 | locus YDR195W, strain ref2 0.962 | locus YDR297W, strain sur2, active compounds read low 0.989 | locus YDR318W, strain mcm21, active compounds read low 0.991 | locus YDR334W, strain swr1, active compounds read low 0.957 | locus YDR335W, strain msn5, active compounds read low 0.999 | locus YDR388W, active compounds read low 0.996 | locus YDR392W, strain spt3, active compounds read low 0.993 | locus YDR502C, strain sam2, active compounds read low 1 | locus YEL003W, strain gim4, active compounds read low 0.988 | locus YEL037C, strain rad23, active compounds read low 0.997 | locus YEL061C, strain CIN8 (second series), active compounds read low 0.99 | locus YER015W, strain faa2, active compounds read low 0.997 | locus YER016W, strain bim1, active compounds read low 0.985 | locus YER110C, active compounds read low 0.96 | locus YER111C, strain swi4, active compounds read low 0.998 | locus YER155C, strain BEM2 (second series), active compounds read low 0.977 | locus YER155C, strain BEM2, active compounds read low 0.997 | locus YER167W, strain BCK2, active compounds read low 0.998 | locus YFR010W, strain ubp6, active compounds read low 0.977 | locus YGL078C, strain dbp3, active compounds read low 1 | locus YGL086W, strain mad1, active compounds read low 1 | locus YGL167C, strain pmr1, active compounds read low 0.998 | locus YGL173C, strain kem1, active compounds read low 0.987 | locus YGL227W, strain vid30, active compounds read low 0.998 | locus YGL240W, strain doc1, active compounds read low 0.991 | locus YGL248W, strain PDE1, active compounds read low 1.02 | locus YGL253W, strain hxk2, active compounds read low 0.996 | locus YGR078C, strain PAC10, active compounds read low 1.01 | locus YGR135W, strain pre9, active compounds read low 1.05 | locus YGR252W, strain gcn5, active compounds read low 1.08 | locus YHR013C, strain ard1, active compounds read low 0.984 | locus YHR027C, strain rpn1, active compounds read low 0.989 | locus YHR030C, strain SLT2, active compounds read low 1 and 0.972 | locus YHR079C, strain IRE1 (second series), active compounds read low 0.983 | locus YHR079C, strain IRE1, active compounds read low 0.959 | locus YHR094C, strain hxt1, active compounds read low 0.991 | locus YHR129C, strain ARP1, active compounds read low 1.01 | locus YHR142W, strain chs7, active compounds read low 0.997 | locus YHR200W, strain rpn10, active compounds read low 0.995 | locus YIL066C, strain RNR3, active compounds read low 1 | locus YIL073C, strain SPO22, active compounds read low 1.08 | locus YIL125W, strain kgd1, active compounds read low 0.971 | locus YIR030C, strain dcg1, active compounds read low 0.993 | locus YJL092W, strain hpr5, active compounds read low 0.985 | locus YJL095W, strain BCK1 (second series), active compounds read low 0.996 | locus YJL095W, strain BCK1, active compounds read low 1.06 and 0.981 | locus YJL115W, strain asf1, active compounds read low 0.969 | locus YJL129C, strain trk1, active compounds read low 0.992 | locus YJL134W, strain LCB3, active compounds read low 0.99 | locus YJL154C, strain vps35, active compounds read low 0.983 | locus YJL164C, strain tpk1, active compounds read low 0.995 | locus YJL166W, strain qcr8, active compounds read low 0.999 | locus YJL168C, strain set2, active compounds read low 0.995 | locus YJL187C, strain SWE1 (second series), active compounds read low 0.995 | locus YJL187C, strain SWE1, active compounds read low 0.994 | locus YJR066W, strain TOR1, active compounds read low 0.961 | locus YKL009W, strain mrt4, active compounds read low 0.992 | locus YKL068W, active compounds read low 0.988 | locus YKL085W, strain MDH1 (second series), active compounds read low 0.999 | locus YKL085W, strain MDH1, active compounds read low 0.999 | locus YKL160W, strain elf1, active compounds read low 0.998 | locus YKL190W, strain CNB1, active compounds read low 1.01 | locus YKR001C, strain vps1, active compounds read low 0.997 | locus YKR026C, strain gcn3, active compounds read low 0.987 | locus YKR091W, strain srl3, active compounds read low 1 | locus YLL001W, strain dnm1, active compounds read low 0.991 | locus YLL026W, active compounds read low 0.993 | locus YLL041C, strain sdh2, active compounds read low 0.989 | locus YLR027C, strain aat2, active compounds read low 0.985 | locus YLR039C, strain RIC1, active compounds read low 1.19 | locus YLR058C, strain SHM2, active compounds read low 0.993 | locus YLR102C, strain apc9, active compounds read low 0.999 | locus YLR113W, strain HOG1, active compounds read low 0.987 | locus YLR221C, strain rsa3, active compounds read low 0.992 | locus YLR258W, strain gsy2, active compounds read low 0.983 | locus YLR262C, strain YPT6 (second series), active compounds read low 1 | locus YLR268W, strain sec22, active compounds read low 0.987 | locus YLR320W, strain mms22, active compounds read low 1.01 | locus YLR342W, strain FKS1 (second series), active compounds read low 0.986 | locus YLR342W, strain FKS1, active compounds read low 1 | locus YLR357W, strain rsc2, active compounds read low 0.995 | locus YLR370C, strain arc18, active compounds read low 1 | locus YLR371W, strain rom2, active compounds read low 1 | locus YLR384C, strain iki3, active compounds read low 0.99 | locus YLR418C, strain cdc73, active compounds read low 1.01 | locus YML016C, strain PPZ1, active compounds read low 0.99 | locus YML032C, strain rad52, active compounds read low 0.99 | locus YML120C, strain ndi1, active compounds read low 0.994 | locus YML124C, strain tub3, active compounds read low 1 | locus YMR058W, strain fet3, active compounds read low 0.984 | locus YMR078C, strain ctf18, active compounds read low 0.99 | locus YMR125W, strain sto1, active compounds read low 0.981 | locus YMR129W, active compounds read low 0.993 | locus YMR205C, strain PFK2, active compounds read low 1.01 | locus YMR223W, strain ubp8, active compounds read low 1.01 | locus YMR231W, strain pep5, active compounds read low 0.993 | locus YMR263W, strain SAP30, active compounds read low 0.991 | locus YMR307W, strain GAS1, active compounds read low 1.16 | locus YNL067W, strain RPL9B, active compounds read low 1.01 | locus YNL071W, strain lat1, active compounds read low 0.981 | locus YNL153C, strain GIM3, active compounds read low 0.994 | locus YNL183C, strain NPR1, active compounds read low 0.952 | locus YNL209W, strain ssb2, active compounds read low 0.987 | locus YNL233W, strain BNI4, active compounds read low 1.05 | locus YNL248C, strain rpa49, active compounds read low 0.98 | locus YNL250W, strain rad50, active compounds read low 0.974 | locus YNL271C, strain bni1, active compounds read low 1 | locus YNL298W, strain CLA4, active compounds read low 0.992 | locus YNL307C, strain MCK1, active compounds read low 0.99 | locus YNL322C, strain KRE1 (second series), active compounds read low 0.99 | locus YNL322C, strain KRE1, active compounds read low 0.992 | locus YNR049C, strain mso1, active compounds read low 0.996 | locus YNR052C, strain pop2, active compounds read low 1.01 | locus YOL006C, strain TOP1, active compounds read low 1.16 | locus YOL012C, strain htz1 1.28 | locus YOL147C, strain pex11, active compounds read low 1 | locus YOR001W, strain rrp6, active compounds read low 0.987 | locus YOR061W, strain CKA2, active compounds read low 0.985 | locus YOR069W, strain VPS5, active compounds read low 1.01 | locus YOR070C, strain gyp1, active compounds read low 0.985 | locus YOR080W, strain dia2, active compounds read low 0.997 | locus YOR083W, strain WHI5, active compounds read low 1 | locus YOR106W, strain vam3, active compounds read low 0.985 | locus YOR136W, strain idh2, active compounds read low 0.995 | locus YOR144C, strain elg1, active compounds read low 0.994 | locus YOR184W, strain ser1, active compounds read low 0.992 | locus YOR231W, strain MKK1, active compounds read low 0.963 | locus YOR265W, strain rbl2, active compounds read low 0.994 | locus YOR270C, strain vph1, active compounds read low 0.984 | locus YOR290C, strain snf2, active compounds read low 1 | locus YOR316C, strain cot1, active compounds read low 0.987 | locus YPL051W, strain arl3, active compounds read low 1.01 | locus YPL078C, strain atp4, active compounds read low 0.996 | locus YPL106C, strain sse1, active compounds read low 0.98 | locus YPL240C, strain hsp82, active compounds read low 0.98 | locus YPL241C, strain CIN2, active compounds read low 1.01 | locus YPL256C, strain CLN2, active compounds read low 0.995 | locus YPR119W, strain clb2, active compounds read low 0.992 | locus YPR141C, strain kar3, active compounds read low 0.979 | locus YPR163C, strain tif3, active compounds read low 1.01 | locus YPR167C, strain met16, active compounds read low 1 | strain wtn01, active compounds read low 0.985
